Compound activity: PubChem, National Center for Advancing Translational Sciences (NCATS)
MCF10A rerep – A quantitative high throughput screen for small molecules that induce DNA re-replication in MCF 10a normal breast cells. MCF 10A DNA re-replication, Hoechst nuclear intensity, 48 h. Potency, µM (doses to about 46.1 µM), without a hit: top-dose activity, positive = re-replication, hits mostly activators. 350,000 tested, 2.9% active. AID 624296, 2012; also: % of control where 0% means no effect; nearly all actives have a fitted effect of over 50% in size
KB-V1 MDR tox – qHTS assay for MDR1-selective chemotherapeutics: Primary screen using the drug-selected MDR subline cells KB-V1; 400,000 tested, 3.4% active; Potency, µM (highest dose often 46.1 µM), actives largely listed as cytotoxic; KB-V1 MDR cells viability, CellTiter-Glo, 72 h; also: % is scaled to controls: 0 for no effect and ±100 for the full control effect; nearly all actives have a fitted effect of over 60% in size
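KB-V1 cells (P-gp-expressing MDR subline of KB-3-1) in phenol-red-free DMEM with 10% FBS were exposed to library compounds over a concentration series for 72 h at 37 degrees C. Viability read by CellTiter-Glo luminescence; concentration-effect curves fitted after normalization.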
HT1080 IDH1KD tx – qHTS for induction of synthetic lethality in tumor cells producing 2HG: qHTS for the HT-1080-IDH1KD cell line. HT-1080 IDH1 knockdown viability, ATP luminescence, 48 h. 360,000 tested, 2% active. Potency, µM (titrated, usually from 46.1 µM), without a hit: at the top dose activity, negative = toxicity, most hits filed as cytotoxic;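 also: 0% = DMSO wells and -100% = cell-free medium wells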
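IDH1KD HT-1080 cells, 750/well, RPMI + 5% FBS; compound pinned after 2 h settling; 48 h, 37 °C; CellTiter-Glo luminescence; % activity normalised to DMSO and no-cell wells; curves fitted, classed by r2 and efficacy.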
HT1080NT lethal – qHTS for induction of synthetic lethality in tumor cells producing 2HG: qHTS for the HT-1080-NT fibrosarcoma cell line; HT-1080-NT fibrosarcoma viability, CellTiter-Glo ATP luminescence, 48 h; Potency, µM (highest dose often 46.1 µM), for the others: at the highest dose activity, negative = less viability, usual class: cytotoxic; 360,000 tested, 1.6% active;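 also: NT is the 2HG producing partner of a matched IDH1 knockdown line; 0% = DMSO-treated cells and -100% = media-only wells without cells; nearly all actives have a fitted effect of over 55% in size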
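Compounds were tested in concentration-response format on HT-1080-NT cells for 48 hours at 37 degrees C. Cell viability came from CellTiter-Glo luminescence; curves were classified by r2, response magnitude and activity.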
KB-3-1 cytotox – qHTS assay for MDR1-selective chemotherapeutics: Primary screen using the parental adenocarcinoma cell KB-3-1; KB-3-1 viability, CellTiter-Glo ATP luminescence, 72 h; Potency, µM (highest dose often 46.1 µM), actives largely listed as cytotoxic; 400,000 tested, 1.4% active; also: % is scaled to controls: 0 for no effect and ±100 for the full control effect; nearly all actives have a fitted effect of over 60% in size
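Cells are dispensed, compounds pinned in, plates held at 37 °C for 72 h, then CellTiter-Glo is added and luminescence read after 10 minutes. Cell line: parental KB-3-1 in phenol-red-free DMEM, 10% FBS.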
SW480 rerep – A quantitative high throughput screen for small molecules that induce DNA re-replication in SW480 colon adenocarcinoma cells | SW480 DNA re-replication, Hoechst DNA content imaging, 48 h | Potency, µM (doses to about 46.1 µM), inactives show at the highest dose re-replication activation, hits mostly activators | 340,000 tested, 1.8% active | AID 624297, 2012; also: % of control where 0% means no effect; nearly all actives have a fitted effect of over 55% in size
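250 cells/well; 23 nL cpd via pin tool; 48 hr, 37 C, 5% CO2; Hoechst 40 min; imager read of total nuclear intensity, ex 405/em 500-530 nm.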
An asterisk follows results filed as active; i = inactive; ? = inconclusive; . = no result given; [ ] = dose if it differs, or a comment. Only some compounds are listed: those with a hit (about 8% of all), similar ones and a draw of the others. Calls follow the shape of the dose curve; as a rule, active = well fitted curve in the direction sought with a large enough effect; inconclusive = small, poorly fitted or top-dose-only effect, or another doubt; inactive = no such curve, though single readings can be large; an effect the other way counts as inactive or inconclusive. Potency is read from the fitted curve at half-maximal effect.

SMILES	MCF10A rerep	KB-V1 MDR tox	HT1080 IDH1KD tx	HT1080NT lethal	KB-3-1 cytotox	SW480 rerep
O=C(CSCc1ccc(C(=O)O)cc1)Nc1ccc2ccccc2c1	2%	i	-2%	-6%	i	0%
COc1cc2c(cc1NC(=O)COC(=O)[C@@H](NC(=O)c1ccccc1)C(C)C)oc1ccccc12	19%	9.2µM*	-3%	-14%	i	0%
CCOc1ccccc1N1CCN(C(=O)CSc2ccc3c(c2)OCCO3)CC1	22%	12µM*	12%	-1%	i	-9%
Cc1ccccc1S(=O)(=O)N1C[C@H]2CON(C)[C@H]2C[C@H]1c1cccc(-c2ccccc2)c1	?	i	-3%	4%	i	-21%[9.22 µM]
O=C1NC(Cc2ccc(O)cc2)c2nc3ccc(F)cc3c(=O)n2-c2cc3ccccc3cc21 (configuration not stated)	.	?	16µM*	12µM*	13µM*	.
Oc1cccc(Nc2nc(NCC3CCCO3)c3ccccc3n2)c1 (configuration not stated)	15µM*	18µM*	-23%	?	?	6%
CCCCc1c(-c2ccccc2OC)ncn1CCc1cccc(F)c1	.	16µM*	18µM*	21µM*	?	.
COC(=O)C1Cc2ccccc2CN1C(=O)CCl (configuration not stated)	?	?	15µM*	8.2µM*	?	?
COc1ccc(/C=C(\C#N)C(=O)Nc2cc(C)c(Cl)cc2OC)cc1O	?	i	4%	2%	21µM*	10µM*
CC(C)CC(NC(=O)OCc1ccccc1)C(=O)NC(Cc1ccccc1)C(=O)CCl (configuration not stated)	7.3µM*	?	?	?	?	6.5µM*
CC1(C)N=C(SCc2ccc(Cl)cc2)c2ccccc2N1	.	i	.	.	i	.
COc1ccc(C(=O)N2CCCC(c3nc(-c4ccc(OC)c(OC)c4)no3)C2)c(OC)c1 (configuration not stated)	10%	4.1µM*	-8%	-4%	i	4%
O=C(N/C(=C/c1ccco1)C(=O)N1CCCCCC1)c1ccccc1	-32%	i	12%	1%	i	-9%
Cc1cc(C)n2nc(SCC(=O)N3CCCC3)nc2n1	-1%	i	-1%	3%	i	0%
CC(C)N1CCc2c(sc(NC(=O)c3cc(-c4cccs4)nc4ccccc34)c2C(N)=O)C1	18µM*	i	?	?	?	?
O=C(CNC(=O)C1CCCCC1)Nc1ccccc1Cl	0%	i	0%	5%	i	0%
CCOC(=O)C1=C(C)Nc2sc(C(=O)c3ccc(F)cc3)c(N)c2C1c1ccc(C(=O)OC)cc1 (configuration not stated)	2.6µM*	i	-15%	-3%	i	16µM*
Cc1ccc(NC(=O)COc2nc(C)cs2)cc1	1%	i	-4%	-3%	i	10%
O=C(Nc1nccs1)c1nc[nH]c1C(=O)NCc1ccccc1	0%	i	0.82µM*	?	?	2%
COc1cccc2c1C(=O)c1c(O)c3c(c(O)c1C2=O)C[C@@](O)(C(=O)CO)C[C@@H]3O[C@H]1C[C@H](N)[C@H](OC2CCCCO2)[C@H](C)O1 (some centres not stated)	-18%	?	.	.	?	-7%
O=C(c1ccccc1)N(Cc1nc2ccccc2c(=O)[nH]1)C1CCCC1	?	?	-10%	-15%	i	-5%
CC(CCc1ccccc1)NC(=O)COC(=O)c1ccc([N+](=O)[O-])cc1 (configuration not stated)	2%	i	-3%	9%	i	-2%
Cc1c(C(=O)N2CCCCC2)c(S(=O)(=O)N2CCC(C)CC2)c(C)n1C	-1%	i	5%	2%	i	1%
O=C(O)c1ccc(-n2nncc2-c2ccco2)cc1	-2%	i	18%	7%	i	-4%
Cc1ccc(C2C(C(=O)c3cccs3)=C(O)C(=O)N2c2cccc(C)n2)cc1 (configuration not stated)	7%	?	-8%	3%	i	-11%
SMILES	MCF10A rerep	KB-V1 MDR tox	HT1080 IDH1KD tx	HT1080NT lethal	KB-3-1 cytotox	SW480 rerep
COc1cc(-c2ccc3oc(-c4ccsc4)c(C#CC4(O)CCCCC4)c3c2)cc(OC)c1OC	18µM*	i	-16%	-1%	i	?
O=P(OC1CCCCC1)(OC1CCCCC1)C(O)c1ccccc1 (configuration not stated)	1%	9.2µM*	-24%	-3%	i	-11%
CC=Cc1cc2c(c(=O)o1)C(=O)C(O)C(C)O2 (configuration not stated)	12µM*	i	?	-19%	i	18µM*
COC(=O)c1ccc(C(=O)OC)c(NC(=S)N2CCN(C)CC2)c1	2%	i	3%	11%	i	-10%[1.84 µM]
CCSc1nnc(-c2cnn(-c3ccccc3)c2-n2cccc2)n1C	5%	i	15%	6%	i	-3%
COC(=O)c1c(NC(=O)C(Cl)Cl)sc2c1C(C(=O)OC)CC2 (configuration not stated)	8.2µM*	i	-10%	3%	i	?
Nc1ncnc2c1ncn2C1CCCC(CO)O1 (configuration not stated)	2%	i	-5%	9%	i	-5%
O=C(Oc1ccc(Br)cc1)c1cncc(Br)c1	-1%	i	-5%	-1%	i	0%
Cc1ccc(SC2=C(N(C)C)C(=O)c3ccccc3C2=O)cc1	12µM*	i	?	?	?	?
COc1cccc(-c2nnc(SC(C(=O)c3c[nH]c4ccccc34)c3ccccc3)n2C)c1 (configuration not stated)	?	?	?	-24%	i	?
CCOc1ccc(C(=O)Nc2ccc3nc(SCc4ccccc4)sc3c2)cc1	.	i	.	.	i	.
CC(C)CNS(=O)(=O)c1ccc(S(=O)(=O)N2CCN(C3CCCC3)CC2)cc1	0%	?	13%	-3%	i	1%
CC1(C)Cc2c(C#N)c(OCC(=O)c3ccc(Cl)cc3)nc(-c3ccoc3)c2CO1	?	?	-1%	3%	i	?
CCOc1ccc(N=Cc2c(C)[nH]n(-c3nc4ccccc4[nH]3)c2=O)cc1	-5%	?	3.7µM*	5.2µM*	?	1%
O=C(Nc1cn(-c2ccccc2)nc1-c1ccc(F)cc1)c1ccccc1	-8%	16µM*	1%	0%	i	-9%
Cc1ccc(N2C(=O)N(CC(=O)NC(N)=O)C(=O)C2C)cc1 (configuration not stated)	0%	i	0%	-6%	i	1%
CCOCCn1c(CN2CCN(C(=O)c3ccco3)CC2)nc2c1c(=O)n(C)c(=O)n2C	-2%	i	2%	8%	i	-2%
